Compound activity deposited in PubChem BioAssay by National Center for Advancing Translational Sciences (NCATS).
Rab9 promoter act – qHTS Assay for Rab9 Promoter Activators. Huh7 Rab9 promoter-luciferase reporter, luminescence, 24 h. Potency, µM (highest dose often 9.22 µM), for the others: top-dose activation, negative = inhibition, hits mostly activators. 2.8% of 320,000 active; also: % of control where 0% means no effect; nearly all actives have a fitted effect of over 60% in size
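Luminescence read-out: Huh7 cells stably expressing Rab9-luciferase, treated 24 h with compound at 37 °C, then lysed with luciferase reagent for 10 min at ambient before reading.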
FLuc modulator – qHTS profiling assay for firefly luciferase inhibitor/activator using purifed enzyme and Km concentrations of substrates (counterscreen for miR-21 project) | Luciferin 4-monooxygenase (Photinus pyralis), P08659 | purified FLuc, Km substrates, luminescence inhibition | Potency, µM (doses to about 57.5 µM), for the others: top-dose activity change, negative = inhibition, actives largely listed as inhibitors | 6.9% of 360,000 active | AID 588342, 2011;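 also: plate controls were vehicle for no effect and reference inhibitor for full effect; nearly all actives have a fitted effect of over 55% in size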
Target sequence (P08659 whole entry, looked up): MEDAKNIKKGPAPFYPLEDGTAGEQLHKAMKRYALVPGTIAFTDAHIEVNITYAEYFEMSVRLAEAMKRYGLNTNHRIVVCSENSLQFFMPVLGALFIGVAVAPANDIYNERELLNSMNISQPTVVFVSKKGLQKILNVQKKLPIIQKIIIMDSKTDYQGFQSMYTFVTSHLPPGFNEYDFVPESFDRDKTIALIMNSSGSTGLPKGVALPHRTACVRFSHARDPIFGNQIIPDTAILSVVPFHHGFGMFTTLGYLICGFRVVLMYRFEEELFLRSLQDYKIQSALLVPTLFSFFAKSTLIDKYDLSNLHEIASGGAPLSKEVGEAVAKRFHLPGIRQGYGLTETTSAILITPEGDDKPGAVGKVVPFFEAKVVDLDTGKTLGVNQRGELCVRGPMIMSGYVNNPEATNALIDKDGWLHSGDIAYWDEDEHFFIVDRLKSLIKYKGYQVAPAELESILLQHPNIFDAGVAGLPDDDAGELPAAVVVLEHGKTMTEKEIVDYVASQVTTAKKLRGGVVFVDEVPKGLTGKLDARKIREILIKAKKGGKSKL
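Biochemical qHTS of compounds, final roughly 60 µM downward over six points, against 10 nM purified firefly luciferase using Km concentrations of substrates (10 uM D-luciferin, 10 uM ATP) in Tris acetate pH 7.5 buffer; luminescence output.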
NPC1 prom act – qHTS Assay for NPC1 Promoter Activators | 2.4% of 320,000 active | Huh7 NPC1 promoter luciferase reporter, 24 h | Potency, µM (highest dose often 9.22 µM), for inactives: top-dose activation, usual class: activators; also: % of control where 0% means no effect; nearly all actives have a fitted effect of over 60% in size
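Quantitative HTS used a cell-based reporter: Huh7 cells stably bearing the NPC1 promoter upstream of luciferase were treated with compounds for 24 h, and promoter activation was read as luminescence.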
KinaseGlo FLuc – Counterscreen for Luciferase (Kinase-Glo TM) Inhibition; Luciferin 4-monooxygenase (Photuris pensylvanica), Q27757; AID 1379, 2008; Potency, µM (doses to about 38.3 µM), inactives show top-dose activity change, negative = inhibition, usual class: inhibitors; Kinase-Glo luciferase, ATP luminescence, 8 min; 0.28% of 200,000 active; also: % is scaled to controls: 0 for no effect and ±100 for the full control effect; nearly all actives have a fitted effect of over 60% in size
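Kinase-Glo luciferase light output from ATP and luciferin was measured with 10 uM ATP, within the enzyme's linear range. Buffer: 50 mM imidazole pH 7.2, 50 mM KCl, 7 mM MgCl2, 0.01% Tween 20, 0.05% BSA; luminescence read after 8 min at ambient temperature.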
ELG1 genotox – qHTS screen for small molecules that induce genotoxicity in human embryonic kidney (HEK293T) cells expressing luciferase-tagged ELG1 | HEK293T ELG1-luciferase reporter, luminescence, 16 h | Potency, µM (series often up to 46 µM), inactives show top-dose activity change, positive = activation, usual class: activators | 1.3% of 330,000 active | AID 504466, 2011; also: % of control where 0% means no effect; nearly all actives have a fitted effect of over 60% in size
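Screening used a luciferase reporter fused to human ELG1 in HEK293T cells. Luminescence was read on a CCD plate imager after 16 hr exposure and 30 min ONE-Glo incubation.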
SMN2 splice enh – qHTS Assay for Enhancers of SMN2 Splice Variant Expression; HEK293 SMN2-luciferase splicing reporter, luminescence, 30-36 h; Potency, µM (doses to about 46.1 µM), without a hit: at the highest dose activity change, positive = activation, most hits filed as activators; 2.8% of 210,000 active; AID 1458, 2008; also: % of control where 0% means no effect; nearly all actives have a fitted effect of over 55% in size
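qHTS luciferase splicing reporter: luminescence rises when SMN2 exon 7 is included in transfected HEK293 cells. Compound exposure lasted 30-36 h at 37C, with 4.5 mM final sodium butyrate as control, followed by a ONE-Glo read.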
Active calls of the source: *; ? = inconclusive; · = no result shown; ! = repeats disagree; [ ] = another dose, or the depositor's remark. An excerpt weighted towards active compounds, which were near 7.3% of everything screened. Calls follow the shape of the dose curve; as a rule, active = well fitted curve in the direction sought with a large enough effect; inconclusive = small, poorly fitted or top-dose-only effect, or another doubt; inactive = no such curve, though single readings can be large; an effect the other way counts as inactive or inconclusive. Potency is read from the fitted curve at half-maximal effect.

SMILES | Rab9 promoter act | FLuc modulator | NPC1 prom act | KinaseGlo FLuc | ELG1 genotox | SMN2 splice enh
CCOc1ccc(-c2ccc(CO)o2)cc1N | · | 15µM* | · | · | · | ·
CC(=O)c1sc(NC(=O)C(C)(C)C)nc1C | 1% | -2% | -2% | -1% | 2% | -8%
O=C(Nc1sc2c(c1C(=O)O)CCCCC2)c1ccco1 | ? | 4.3µM* | 2.8µM* | -1% | ? | 11µM*
O=C(Nc1nn[nH]n1)c1cccc(Oc2ccccc2)c1 | -7% | -1% | 1% | 0% | -1% | -2%
Cc1nc2ccc(-c3nc4ccccc4[nH]3)cc2[nH]1 | 0.63µM* | 4.8µM* | 1.4µM* | ? | 19% | 2.8µM*
Nc1nc2ccccc2n1C(=O)CCc1ccccc1 | ? | ? | ? | -2% | 2.3µM* | 10µM*
Cn1c(=NC(=O)COc2ccccc2)sc2cccc(F)c21 | 1.8µM* | ? | 3.5µM* | · | ? | ·
COc1ccccc1Nc1nnc(SCC(=O)NC2CCCC2)s1 | -5% | -17% | -1% | · | -3% | ·
Cc1ccc(C(=O)NCCc2csc(-c3cccnc3)n2)cc1 | ? | 5.4µM* | 20% | -2% | ? | ?
COc1ccc(-c2ccc(SCC(=O)c3ccccc3)nn2)cc1OC | 1% | 24µM* | -1% | 1% | -4% | -1%
N/C(=N\OC(=O)COc1ccc(Cl)cc1Cl)c1ccncc1 | 0.63µM* | 3µM* | 2.8µM* | -3% | ? | ·
CC(C)c1ccc(-c2cc(C(=O)N3CCOCC3)c3cc(Br)ccc3n2)cc1 | 21% | 9.5µM* | 3% | · | -9% | ·
COc1ccccc1C(=O)N/N=C/c1ccc(Cl)s1 | 17% | 19µM* | 10% | -1% | 7% | ?
CC1(C)CCC(=O)N2CC[C@H]3C[C@H](OC(=O)Nc4ccccc4)C[C@@H]1[C@H]32 | ? | 19µM* | ? | · | 19% | ·
Cc1cc(C)nc(NC(=O)c2c(-c3ccccc3Cl)noc2C)n1 | 4% | 5% | 1% | -4% | -5% | -24%
COc1ccc(NC(=O)c2cccs2)cc1OC | 24% | ? | 20% | 0% | 23µM* | ·
Cc1ccc(Oc2ccc(-c3nc(N)nc(N)n3)cc2)cc1 | -3% | ? | -3% | -4% | 16% | -10%
Cc1cc(C(=O)Nc2nc3c(s2)CCCC3)no1 | 0.79µM* | 4.8µM* | 1.6µM* | ? | 0.79µM* | ?
O=S(=O)(c1ccccc1)N1CCCN(S(=O)(=O)c2ccccc2)CC1 | -8% | 0% | -4% | · | -4% | ·
COc1cccc(/C=N/n2c(-c3ccco3)nc3ccccc3c2=O)c1 | 0.56µM* | 13µM* | 0.4µM* | -1% | 2% | 0.79µM*
N/C(=N\OC(=O)CC1CCCCC1)c1cccnc1 | -2% | 13µM* | -3% | 4% | 3% | -5%
O=C(O/N=C/C1=C(Cl)c2ccccc2CC1)c1ccc(F)cc1 | -5% | 6.7µM* | -3% | -9% | -4% | 3%
Cc1ccc(C(=O)CSc2nc3ccccc3o2)cc1 | ? | 13µM* | 22% | -3% | 20% | -29%
Cc1ccc(-n2ncc3c(N4CCCCC4)ncnc32)cc1 | · | 0.076µM* | · | · | · | ·
Cc1nn(-c2ccccc2)c2c1C(c1ccco1)C(C#N)=C(N)O2 (stereo not drawn) | 7% | 13µM* | 0% | -5% | 1% | 1%
SMILES | Rab9 promoter act | FLuc modulator | NPC1 prom act | KinaseGlo FLuc | ELG1 genotox | SMN2 splice enh
C=CCSc1nnc(-c2cccc3ccccc23)o1 | · | · | · | · | 0% | ·
COc1cccc(-c2nnc(SCC(=O)N3CCCCC3)o2)c1 | · | ? | · | · | · | 25%
COc1ccc(NC(=O)c2ccc([N+](=O)[O-])o2)cc1 | 25% | ? | 23% | · | ? | ·
CCOC(=O)N1CCC(c2cc(=O)n3[nH]c(C)c(-c4ccc(F)cc4)c3n2)CC1 | 0% | 2% | -2% | 3% | -32% | -12%
COCCn1c(C)cc(C(=O)CSc2nnc(C)s2)c1C | · | 1.7µM* | · | 10µM* | · | -58%
CSc1ccc(C2C(C#N)=C(N)N(c3ccccc3)C3=C2C(=O)CCC3)cc1 (stereo not drawn) | 0% | -1%[2.3 µM] | -5% | 0% | -1% | 26%
C/C(=N/NC(=O)c1ccccn1)c1ccc(O)cc1 | 2.8µM* | 24µM* | 3.5µM* | · | 16µM* | ·
Cc1ccc(C(=O)O/N=C/c2c(Cl)n(C)c3ccccc23)cc1 | 0% | 2.7µM* | 0% | -5% | -1% | ?
CC(=O)Nc1ccc(NC(=O)C(C)OC(=O)C2(c3ccc(F)cc3)CCCC2)cc1 (stereo not drawn) | -2% | 6% | -2% | 0% | -10% | -73%
CCc1ccccc1NC(=O)c1cc(-c2ccc(OC)cc2)on1 | 12% | -1% | 3% | · | 2% | 3%
C[C@@H]1CN([C@@H](C)CO)C(=O)Cc2cc(NS(=O)(=O)c3ccccc3)ccc2O[C@H]1CN(C)S(C)(=O)=O | · | · | · | · | 1% | ·
COc1cc2c(cc1NC(=O)C(C)Sc1nc3ccccc3n1C)oc1ccccc12 (stereo not drawn) | -1% | 1% | 2% | -3% | 0% | -27%
Cc1nc2ccc([N+](=O)[O-])cc2[nH]1 | -2% | -2% | -2% | -2% | -2% | 0%
CC1CCCCN1C(=O)CSc1nc2c(c(=O)n(C)c(=O)n2C)n1C (stereo not drawn) | 2% | -1% | -1% | · | -3% | ·
Cc1c(C(=O)Oc2ccc(-c3cnc4ccccc4n3)cc2)cccc1[N+](=O)[O-] | ? | ? | ? | 0% | ? | 24%
COc1ccccc1C/C(N)=N/OC(=O)COc1ccc2ccccc2c1 | 5% | ? | -2% | · | 0% | ·
COc1ccccc1NS(=O)(=O)c1ccc2c(c1)NC(=O)C(C)S2 (stereo not drawn) | -8% | 0% | 1% | · | 1% | ·
O=C(N1CCOCC1)N1CCN(c2nc(-c3ccccc3)cs2)CC1 | ? | 21µM* | 30% | -4% | -5% | 0%
CC(=O)Oc1ccc(C(=O)NCCc2ccccc2)cc1 | 0.5µM* | 9.5µM* | 0.4µM* | -16% | 15% | 8.9µM*
O=C(Nc1ncc(Cc2cccc([N+](=O)[O-])c2)s1)c1ccco1 | ? | ? | 23% | 0% | 18% | ·
O=C(NCc1ccco1)c1ccc(-c2ccccc2Cl)o1 | 30% | 17µM* | 2% | -6% | 16% | 29%
COc1ccc(/C=N/NC(=O)c2nc(-c3ccccc3)n(-c3ccccc3)n2)cc1OC | 7% | 17µM* | -8% | 1% | 0% | -2%
